Reference: PubChem BioAssay (NCATS)
Where “and” joins values, the source holds several entries; their conditions need not be identical. Identical values can stand only once. Results filed as inconclusive are left out. Where a call stands in place of a potency, no number is given. Calls of active or inactive are those of the source. Calls come from the whole dose curve.

Test: Primary qHTS to identify inhibitors of SARS-CoV-2 cell entry (AID 1645846); note: nearly all actives have a fitted effect of over 45% in size
Settings: SARS-CoV-2 pseudovirus cell entry assay, luminescence; activity change, negative = inhibition: at 57.1 µM (top of the series) unless noted; series mostly up to 57.1 µM
In short: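 Data are normalized to wells receiving SARS-CoV-2-S pseudoparticles and those given bald particles. Entry signal was luciferase luminescence in stable hACE2 Expi293F cells, 48 hr post-infection, after 1 hr compound pretreatment.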
Potency is the fitted concentration of half-maximal effect.

SMILES | Potency | activity change, negative = inhibition
O=C(O)CCCCCCCC(=O)O | inactive | 
CC(=O)Oc1cc(C(C)C)c(OCCN(C)C)cc1C | inactive | 
COc1cc(C)nc(-n2nc(C)cc2OC)n1 | inactive | 
CC(=O)N(CC(O)CO)c1c(I)c(C(=O)NCCO)c(I)c(C(=O)NCC(O)CO)c1I (stereo not given) |  | -15%
Nc1nc2ccc(OC(F)(F)F)cc2s1 | inactive | 
CCN(CC)CCNC(=O)c1ccc(N)cc1 | inactive | 
CC(=O)N(CC(O)CO)c1c(I)c(C(=O)NCC(O)CO)c(I)c(C(=O)NCC(O)CO)c1I (stereo not given) | inactive | 
NC[C@H]1O[C@H](O[C@H]2[C@H](O[C@@H]3O[C@H](CO)[C@@H](O)[C@H]3O)C(O)[C@H](N)C[C@@H]2N)[C@H](N)[C@@H](O)[C@@H]1O (stereo not given in full) |  | -2.22% [at 11.3 µM]
Cc1cc(NS(=O)(=O)c2ccc(N)cc2)no1 | inactive | 
COc1ccc(-c2cc(=O)c3c(O)cc(O[C@@H]4O[C@H](CO[C@@H]5O[C@@H](C)[C@H](O)[C@@H](O)[C@H]5O)[C@@H](O)[C@H](O)[C@H]4O)cc3o2)cc1O | inactive | 
NC(=O)c1cccnc1 |  | -15.2%
COc1ccccc1OCC(O)CO (stereo not given) |  | -15.9%
Cc1cc(O)c2c(O)c3c(O)cccc3cc2c1 |  | -3.92%
CCOC(=O)O[C@]1(C(=O)OCCl)CC[C@H]2[C@@H]3CCC4=CC(=O)C=C[C@]4(C)[C@H]3[C@@H](O)C[C@@]21C | inactive | 
CC[N+](CC)(CC)CCOc1cccc(OCC[N+](CC)(CC)CC)c1OCC[N+](CC)(CC)CC | inactive | 
CC(C)=CCC1C(=O)N(c2ccccc2)N(c2ccccc2)C1=O |  | -3.84%
CC(C)NCC(O)c1ccc(NS(C)(=O)=O)cc1 (stereo not given) |  | -13.1% and -25%
OC[C@H]1O[C@@H](n2cnc3c2NC=NC[C@H]3O)C[C@@H]1O |  | -15% and -28%
CC(=O)N1CCN(c2ccc(OC[C@H]3CO[C@](Cn4ccnc4)(c4ccc(Cl)cc4Cl)O3)cc2)CC1 | 15.8 µM (active) | 
CN[C@@H]1[C@@H](O)[C@@H](O[C@@H]2[C@H](O)[C@H](O[C@H]3OC(CN)=CC[C@H]3N)[C@@H](N)C[C@H]2N)OCC1(C)O (stereo not given in full) | inactive | 
